The list is not random: actives were taken first. Their share in the collection is about 3.2%.
MEKK2 WT-MEK5 – raises or lowers MEK5 binding to wildtype human MEKK2 PB1 domain. Q9Y2U5. bead flow cytometry, Alexa488-MEK5 binding to MEKK2 WT; actives lie on both sides. binding response (% of control), % at 10 µM. 1.1% of 290,000 active. AID 1531; in the data active means binding response below about 67% or above about 130%
MEKK2mut PB1 HTS – signal of MEK5 binding to mutant human MEKK2 PB1 domain; bead flow cytometry, Alexa488-MEK5 binding to MEKK2 mutant; percent response, % at 10 µM; 0.35% of 290,000 active; AID 1530; in the data active means percent response above about 24%, passing the limit was not always enough
NRP1-CendR mod – modulators of CendR peptide binding to human neuropilin-1; O14786; FAM-RPARPAR peptide binding to NRP-1, fluorescence polarization; inhibition, % at 25 µM; 0.85% of 360,000 active; AID 602438;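 active means inhibition or corrected inhibition above about 18%, plus a signal ratio from 0.5 to 1.5, limit read from the data, passing the limit was not always enough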
MEKK3 PB1 HTS – MEKK3-MEK5 PB1 interaction, increase or decrease; Q99759; bead-based flow cytometry, Alexa488-MEK5 binding to MEKK3; actives lie on both sides; 0 = blocked by unlabeled MEK5, 100 = vehicle; binding response (% of control), % at 10 µM; 1.4% of 290,000 active; AID 1529;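 active means binding response more than 3 SD above or below the average of its plate-row segment, actives on both sides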;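 further: Alexa488 bead fluorescence after subtracting the streptavidin-only scavenger bead signal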
Target sequence (Q99759 whole entry, looked up): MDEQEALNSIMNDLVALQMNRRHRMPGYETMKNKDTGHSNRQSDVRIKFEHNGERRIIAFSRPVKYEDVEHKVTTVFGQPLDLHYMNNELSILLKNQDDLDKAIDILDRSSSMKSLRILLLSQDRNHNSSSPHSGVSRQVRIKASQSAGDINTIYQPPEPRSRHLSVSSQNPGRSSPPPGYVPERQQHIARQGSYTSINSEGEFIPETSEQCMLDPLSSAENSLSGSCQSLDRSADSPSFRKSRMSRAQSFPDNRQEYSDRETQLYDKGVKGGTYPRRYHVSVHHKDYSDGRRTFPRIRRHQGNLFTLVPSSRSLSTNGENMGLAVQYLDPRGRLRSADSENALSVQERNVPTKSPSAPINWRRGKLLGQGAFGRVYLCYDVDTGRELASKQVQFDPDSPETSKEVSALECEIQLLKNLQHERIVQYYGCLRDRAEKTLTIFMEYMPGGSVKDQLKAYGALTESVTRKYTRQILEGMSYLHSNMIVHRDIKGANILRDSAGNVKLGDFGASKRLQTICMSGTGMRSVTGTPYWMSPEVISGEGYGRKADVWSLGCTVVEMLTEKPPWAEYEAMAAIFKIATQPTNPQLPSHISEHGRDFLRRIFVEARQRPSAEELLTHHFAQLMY
SKN-1 inh – inhibitors of C. elegans SKN-1. AID 624304. C. elegans VP596 Pgst-4::GFP/RFP ratio, acrylamide-induced, 24 h. inhibition, % at 21.8 µM. 0.49% of 360,000 active;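 active means interference check ratio from 0.5 to 1.5 plus GFP to RFP signal ratio inhibition reaching or exceeding a fixed threshold, cut at about 30% in these data, passing the limit was not always enough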
MEKK2wt confirm – raises or lowers MEK5 binding to wildtype human MEKK2, retest. AID 1892. 2.4% of 5,900 active. binding response (% of control), % at 10 µM. bead flow cytometry, Alexa488-MEK5 binding to MEKK2 WT; actives lie on both sides. shares compounds with MEKK3 PB1 HTS; in the data active means binding response below about 16% or above about 210%; inactive means in between
MEKK2mut-MEK5 – signal of MEK5 binding to mutant human MEKK2, retest. shares compounds with MEKK3 PB1 HTS. 2% of 5,900 active. AID 1893. bead flow cytometry, Alexa488-MEK5 binding to MEKK2 mutant. percent response, % at 10 µM; in the data active means percent response mostly above about 71%, no sharp cut-off; inactive means mostly below about 38%;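 further: higher means compound restores mutant binding toward wildtype level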
MEKK3-MEK5 inh – confirmation of inhibitors of MEK5 binding to human MEKK3. bead flow cytometry, Alexa488-MEK5 binding to MEKK3; stronger effect = lower value. shares compounds with MEKK3 PB1 HTS. binding response (% of control), % at 10 µM. 1.8% of 5,900 active. AID 1894;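 active means binding response below 72% of control, or above a set upper limit, though filed actives all read lower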;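 further: 100% = DMSO only wells and 0% = binding blocked by excess unlabeled MEK5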
* marks the source's active call; other numbers are inactive results; [ ] = another dose, or the depositor's remark.

What do the screens show for `O=C(O)CCCC(=O)N1N=C(c2ccccc2)CC1c1ccc2nccnc2c1` (stereo not drawn)?
MEKK2 WT-MEK5: 106.0; MEKK2mut PB1 HTS: 2.0; NRP1-CendR mod: 4.3; MEKK3 PB1 HTS: 136.0*; SKN-1 inh: -1.8; MEKK2wt confirm: 99.0; MEKK2mut-MEK5: 2.0; MEKK3-MEK5 inh: 99.0

Results for Cc1cc2oc3ccc(NCCCN4CCOCC4)cc3c(=O)c2cc1C ?
MEKK2 WT-MEK5: 144.0*; MEKK2mut PB1 HTS: 14.0; NRP1-CendR mod: 8.4; MEKK3 PB1 HTS: 116.0; SKN-1 inh: 3.1; MEKK2wt confirm: 136.0; MEKK2mut-MEK5: 20.0; MEKK3-MEK5 inh: 111.0

Results for OC(CNCCc1ccc(C(F)(F)F)cc1)COC(c1ccccc1)c1ccccc1 (stereo not drawn) ?
MEKK2 WT-MEK5: 191.0*; MEKK2mut PB1 HTS: 46.0*; NRP1-CendR mod: 9.5; MEKK3 PB1 HTS: 111.0; SKN-1 inh: -0.3; MEKK2wt confirm: 146.0; MEKK2mut-MEK5: 20.0; MEKK3-MEK5 inh: 97.0

Results for O=C(O)c1cccc(N/N=C/c2sc(N3CCOCC3)nc2-c2ccccc2)c1 ?
MEKK2 WT-MEK5: 97.0; MEKK2mut PB1 HTS: 0.0; NRP1-CendR mod: 13.2; MEKK3 PB1 HTS: 102.0; SKN-1 inh: 5.5

How did COC(=O)C[C@@H]1C=C[C@H](NC(=O)c2ccccc2)[C@@H](CO)O1 do in these assays?
NRP1-CendR mod: 3.8; SKN-1 inh: 5.6

Results for CC(=O)Nc1cc(-c2ccccc2N(C)C)cn2c(-c3cccc(C(F)(F)F)c3)cnc12 ?
NRP1-CendR mod: 127.7; SKN-1 inh: 31.5

How did O=C(Nc1cccnc1)c1cc(-c2ccc(Cl)c(Cl)c2)on1 do in these assays?
MEKK2 WT-MEK5: 91.0; MEKK2mut PB1 HTS: -10.0; NRP1-CendR mod: -6.7; MEKK3 PB1 HTS: 96.0; SKN-1 inh: 3.4

What do the screens show for `N=c1oc2ccc3ccccc3c2cc1-c1nc(-c2ccccc2)cs1`?
MEKK2 WT-MEK5: 96.0; MEKK2mut PB1 HTS: -1.0; NRP1-CendR mod: 134.7; MEKK3 PB1 HTS: 146.0*; SKN-1 inh: 7.3; MEKK2wt confirm: 94.0; MEKK2mut-MEK5: -6.0; MEKK3-MEK5 inh: 94.0

Results for COc1ccc(-c2ccc(C(=O)Nc3ccc(C(C)C)cc3)c3occc23)c(C)c1 ?
NRP1-CendR mod: 6.5; SKN-1 inh: 21.8

What do the screens show for `COc1cccc(NC(=O)CSc2nnc(Cn3cnc([N+](=O)[O-])n3)n2C)c1`?
MEKK2 WT-MEK5: 96.0; MEKK2mut PB1 HTS: 2.0; NRP1-CendR mod: 8.1; MEKK3 PB1 HTS: 107.0; SKN-1 inh: 3.9

How did CCOC(=O)CSC1=N/C(=C\c2cc(OC)c(OC)c(OC)c2)C(=O)N1C do in these assays?
MEKK2 WT-MEK5: 106.0; MEKK2mut PB1 HTS: 1.0; NRP1-CendR mod: -2.9; MEKK3 PB1 HTS: 153.0*; SKN-1 inh: 0.0; MEKK2wt confirm: 97.0; MEKK2mut-MEK5: -8.0; MEKK3-MEK5 inh: 101.0

How did CCCNC(=O)C1(C)CCN(C(=O)c2ccc3sccc3c2)C1 (stereo not drawn) do in these assays?
NRP1-CendR mod: 11.2; SKN-1 inh: 14.3

What do the screens show for `COc1cc2oc(-c3ccc(O)cc3)cc(=O)c2c(OC)c1O`?
MEKK2 WT-MEK5: 35.0*[inhibitor]; MEKK2mut PB1 HTS: -14.0; NRP1-CendR mod: 17.8; MEKK3 PB1 HTS: 37.0*[inhibitor]; SKN-1 inh: -5.4; MEKK2wt confirm: 100.0; MEKK2mut-MEK5: -5.0; MEKK3-MEK5 inh: 101.0

How did Cn1nc(-c2ccc(C(=O)N3CCN(Cc4ccccc4)CC3)cc2)c2ccccc2c1=O do in these assays?
MEKK2 WT-MEK5: 57.0*[inhibitor]; MEKK2mut PB1 HTS: -14.0; NRP1-CendR mod: 14.8; MEKK3 PB1 HTS: 52.0*[inhibitor]; SKN-1 inh: 9.5; MEKK2wt confirm: 108.0; MEKK2mut-MEK5: 3.0; MEKK3-MEK5 inh: 104.0
